In general, inhibition refers to the relative decrease from the control value, in per cent.

SMILES strings stand for the structures. Where “and” joins values, the source holds several entries; their conditions need not be identical. Identical values can stand only once. Out of some 110,000 compounds screened, about 730 (0.66%) were called active. The entries come from a sample that favours actives as a whole. Values without a mark were called inactive. No stated cut-off is given here; in the data, active means inhibition above about 50%; inconclusive means no clear call, values can overlap the other calls; inactive means below that.

Chain of Tyrosine-protein phosphatase non-receptor type 7 (Homo sapiens) (P35236 whole entry, looked up): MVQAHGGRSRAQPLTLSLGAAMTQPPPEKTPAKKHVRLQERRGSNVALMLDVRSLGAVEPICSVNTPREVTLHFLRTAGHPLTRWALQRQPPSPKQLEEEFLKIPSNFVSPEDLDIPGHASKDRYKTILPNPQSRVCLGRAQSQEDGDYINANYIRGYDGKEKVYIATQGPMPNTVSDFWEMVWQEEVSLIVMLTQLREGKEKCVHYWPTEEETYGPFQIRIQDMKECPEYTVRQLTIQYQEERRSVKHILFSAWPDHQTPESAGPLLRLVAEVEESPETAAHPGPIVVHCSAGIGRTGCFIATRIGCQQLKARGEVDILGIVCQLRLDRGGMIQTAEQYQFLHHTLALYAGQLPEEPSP

The test concerns the target Tyrosine-protein phosphatase non-receptor type 7 (Homo sapiens) (UniProt P35236). The test can be described thus: HePTP tyrosine phosphatase activity blockers – biochemical, absorbance, leukemia target, primary screen (AID 521).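 Further: plate controls were vehicle for no effect and reference inhibitor for full effect.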 As to conditions: recombinant HePTP phosphatase activity, OD absorbance; at 20 µM; stronger effect = higher value.
For `CSc1nc(N)c(C#N)c(-c2ccccc2Cl)c1C#N`, the inhibition was -5.7%.

Regarding `O=C(CCCN1C(=O)/C(=C/c2ccccc2)SC1=S)Nc1ccccc1C(=O)O`, the inhibition is 10.4%.

As to `Cc1ccc(-c2cc(C(=O)N3CCCCCC3)c3ccccc3n2)o1`, the inhibition was 78.1% (active). `COc1cc2c(cc1NC(=O)c1c(-c3c(F)cccc3Cl)noc1C)oc1ccccc12`: the inhibition was -5.8%. As for `COc1cccc(/C=C(/C#N)C(=O)Nc2ccc(F)cc2)c1O`, the inhibition was 9.6%. Turning to `CN1CCN(CCCCOc2cccc3ccccc23)CC1`, the inhibition is 3.9%. For `CC(C)(O)C#Cc1ccc(C2C3=C(CC(C)(C)CC3=O)OC3=C2C(=O)CC(C)(C)C3)cc1` the value was 1.5%; for `O=C(NC(=O)C(Cl)(Cl)Cl)Nc1ccc(Cl)c(Cl)c1`, 3.7%; for `O=C(NC(=O)c1ccccn1)NC(c1ccccc1)c1ccccc1`, -13% and 2.8%. Regarding `COc1ccc(NC(=O)c2cccc(N3C(=O)c4ccc(C(=O)Nc5ccc(OC)cc5)cc4C3=O)c2)cc1`, the inhibition is -8.7%. In the case of `CC(C)(C)CC(C)(C)NC(=O)CSc1nc2ccccc2s1`, the inhibition was 5.4%. For `COc1ccc(CCNC(=O)COc2cc(C)c(Cl)c(C)c2)cc1OC`, the inhibition is 103% (active). As to `COc1ccc(CCNC(=O)COc2ccc(Br)cc2)cc1OC`, the inhibition was -20%. With `N#Cc1c2c(c(N3CCN(CCO)CC3)n3c1nc1ccccc13)CCCC2`, the inhibition was 4.3%. Take `O=C1NN(c2ccccc2)C(=O)/C1=C/c1cccc(F)c1`: the inhibition is 7.6%. Regarding `CN(C)c1ccc(/C=C2\SC(=S)N(c3cccc(C(=O)O)c3)C2=O)cc1`, the inhibition is 104% (active). Consider `CSc1ccc(-c2c(C#N)c(N)nc3c2c(C)nn3-c2ccccc2)cc1`, for which the inhibition is 2.8%.

With `CCOCC(=O)Nc1sc2c(c1C(=O)OCC)CCCC2`, the inhibition is 3.2%. For `CCOc1cc(C(=O)Nc2cccc(F)c2)cc(OCC)c1OCC`, the inhibition was 104% (active).

`CCOc1ccc(-c2cc(C(=O)Nc3cccc([N+](=O)[O-])c3)c3ccccc3n2)cc1`: the inhibition was 11.5%. Take `Cc1ccc(/C=N/NC(=O)C2CC(=O)N(c3ccc(Cl)cc3)C2)cc1` (stereo unspecified): the inhibition was 4.9%. `COc1ccc2ccccc2c1/C=N/NC(=O)c1cc(C)[nH]n1`: the inhibition was 0.2%. In the case of `CC1CCOP(=O)(C(Nc2ccc([N+](=O)[O-])cc2)c2ccc(Br)cc2)O1` (stereo unspecified), the inhibition was -6%. As to `CCOc1ccccc1NC(=O)c1c(NC(=O)c2cccs2)sc2c1CCC(C)C2` (stereo unspecified), the inhibition was 74.5% (active). As for `O=C(Nc1cccnc1)c1cnn2c1NC(c1ccco1)CC2C(F)(F)F` (stereo unspecified), the inhibition is 0.1%. Then `Clc1ccccc1OCCCN1CCOCC1`, with -7.9%.

Regarding `CC(=O)NC1=NC(=O)/C(=C\c2ccc(-c3cc([N+](=O)[O-])ccc3C)o2)S1`, the inhibition is -13.7%. Regarding `CCC(=O)Nc1sc(C(=O)N2CCCCC2)c(C)c1C#N`, the inhibition is 7.4%. Turning to `Cn1cnnc1Sc1nc2c(c(=O)n(C)c(=O)n2C)n1Cc1ccc(F)cc1`, the inhibition is -3.2%. For the molecule `O=C1NC(=S)N/C1=C/c1ccc(-c2cccc(Br)c2)o1`, the inhibition was 3.7%. Regarding `COc1ccc(C(=O)Nc2ccccc2C(=O)NCc2ccco2)cc1`, the inhibition is 4.8%.

With `COc1cccc(C(O)c2nc3ccccc3n2C)c1` (stereo unspecified), the inhibition was -6.5%.

Take `COC(=O)c1c(-c2ccc(Br)cc2)csc1NC(=O)CCCC(=O)O`: the inhibition was 8.8%.

As to `O=C(Nc1cccc(I)c1)c1ccc2c(c1)C(=O)N(CC1CCCO1)C2=O` (stereo unspecified), the inhibition is 6.2%. As for `Cc1ccc(N2NC(=O)/C(=C/c3ccc4c(c3)OCO4)C2=O)cc1Cl`, the inhibition is 66.6% (active). Then `CCOC(=O)COc1ccc(/C=C2/NC(=S)NC2=O)cc1OC`, with 4.1%; and `Cc1cc(C)cc(NC(=O)CN2C(=O)c3ccccc3C2=O)c1`, with 4.6%.

For the molecule `Cc1ccc2ccc3cccc(S(=O)(=O)O)c3c2n1`, the inhibition was 2.1%.

Regarding `CN1CN=C2SC3(COC(c4cccc(Br)c4)OC3)C(=O)N2C1` (stereo unspecified), the inhibition was -17.5%. Take `COc1ccc(/C=N/n2cnc3sc4c(c3c2=O)CCCC4)cc1OC`: the inhibition was 1.7%. In the case of `Cc1ccc(S(=O)(=O)Nc2ccc(NC(=O)C3C4C=CC(O4)C3C(=O)O)cc2)cc1` (stereo unspecified), the inhibition was -5.5%. Turning to `COc1cc(/C=C2\SC(=S)NC2=O)cc(Br)c1OCc1c(C)no[n+]1[O-]`, the inhibition is -10.3%. For the molecule `Cc1[nH]n(-c2ccccc2)c(=O)c1/C=N/N(C)C`, the inhibition was -5.9%. With `Cc1cc(C)c(NC(=O)C(C)Sc2nnc(-c3cccc(F)c3)n2-c2ccccc2)c(C)c1` (stereo unspecified), the inhibition was -3.5%.

`COc1ccc(C(=O)ON=C2c3ccccc3-c3ccccc32)cc1OC`: the inhibition was 62.3% (active). Regarding `Cc1ccc(C)c(-c2cc(C(=O)NN)c3ccccc3n2)c1`, the inhibition is 5%. Consider `Nc1nc2nonc2nc1Nc1ccccc1`, for which the inhibition was 0.4%. `CCOC(=O)c1c(NC(=O)C2CC2c2ccccc2)sc2c1CCC2` (stereo unspecified): the inhibition was 77.8% (active). For the molecule `O=C(NCc1ccco1)Nc1ccncc1`, the inhibition was -1.8%. In the case of `COc1ccc2nc(C)c(CCC(C)=O)c(Cl)c2c1`, the inhibition is 6.4%. `CCOC(=O)C1=C(C)N=c2s/c(=C\c3ccc4c(c3)OCO4)c(=O)n2C1c1ccc(C)cc1` (stereo unspecified): the inhibition is 1.8%.

On to `Cc1cc(C)c2oc(-c3ccc(NC(=O)c4cc5ccccc5o4)cc3O)nc2c1`, for which the inhibition was -0.1%. `O=C(Nc1cccc(O)c1)c1cc2nc(-c3ccc(F)cc3)cc(C(F)(F)F)n2n1`: the inhibition is 4.4%.

Regarding `COc1ccc(OC)c(N(CC(=O)Nc2cccc(Cl)c2)S(=O)(=O)c2ccc(OC)c(OC)c2)c1`, the inhibition is -8.4%. Then `O=C1S/C(=C/c2ccc(-c3ccc(Cl)cc3Cl)o2)C(=O)N1c1ccccc1`, with -6.4%; and `Cc1ccc(C(=O)N/C(=C\c2sccc2C)C(=O)NCC(C)C)cc1`, with 8.2%; and `Cc1ccccc1NC(=O)c1c(NC(=O)C(C)(C)C)sc2c1CCC(C)C2` (stereo unspecified), with 3.9%. In the case of `CCOc1ccc(C(=O)Nc2ccc(I)cc2Cl)cc1[N+](=O)[O-]`, the inhibition was 3.7%. `O=C(N=Nc1c(O)[nH]c2ccc([N+](=O)[O-])cc12)c1cccc(Br)c1`: the inhibition was 56.4% (active).

Take `Cc1oc2ccc(OCC(=O)c3ccccc3)cc2c1C(=O)O`: the inhibition is 6.3%. Take `Cc1ccccc1NC(=O)c1cnn(-c2ccccc2)c1NC(=O)c1ccco1`: the inhibition was 7.2%. On to `COc1cc(/C=C2\C(=O)NC(=S)N(c3cccc(Br)c3)C2=O)c([N+](=O)[O-])cc1OC`, for which the inhibition was 102% (active). `CCOc1cc(/C=N/NC(=O)CC2C(=O)NN=C2C)ccc1O` (stereo unspecified): the inhibition is -5.5%. On to `O=C(O)c1cccc(N2C(=O)c3ccc4c5c(ccc(c35)C2=O)CC4)c1`, for which the inhibition is 103% (active). As to `COc1cc(/C=C2/SC(=S)N(C)C2=O)cc([N+](=O)[O-])c1O`, the inhibition was 6.6%. For the molecule `O=[N+]([O-])c1ccc(C2SCCN2S(=O)(=O)c2ccc3ccccc3c2)cc1` (stereo unspecified), the inhibition was 6.4%. Then `COC(=O)CCN(C(=O)c1ccc(F)cc1)c1ccccn1`, with -21.6%; and `Cc1ccc(NC(=O)c2cnn(-c3ccccc3)c2NC(=O)c2ccccc2Cl)cc1C`, with 103% (active). For `COC(=O)c1cc(S(=O)(=O)N2CCOCC2)ccc1Cl` the value was -0.5%. Regarding `Nc1nonc1C(=O)N=Nc1c(O)[nH]c2ccccc12`, the inhibition is -0.8%. Then `O=[N+]([O-])c1ccc(N2CCN(CCO)CC2)cc1NC(c1ccccc1)c1ccccc1`, with -10.6%.

As for `COC(=O)c1sc(NC(=O)C(Sc2ccccc2)c2ccccc2)c(C#N)c1C` (stereo unspecified), the inhibition is 10.9%. As for `CC(=O)n1nc(C)c2c1C[C@@H]1[C@H]2C1(C)C`, the inhibition is 2.1%. Regarding `C/C(=C\C(=O)c1ccc(Br)cc1)Nc1ccccc1O`, the inhibition is -2%. Consider `O=C(CN1C(=O)/C(=C/c2ccccc2F)SC1=S)Nc1ccccc1F`, for which the inhibition was -14.9%.

As for `COc1ccc(Cl)cc1C(=O)Nc1ccc2c3c(cccc13)CC2`, the inhibition was -1.6%. Turning to `O=C(/C=C/c1ccc([N+](=O)[O-])cc1)N1CCc2ccccc2C1`, the inhibition was -1.1%. Regarding `CSc1nc(=O)n(C)c(C)c1C(C)=O`, the inhibition was -0.4%. Consider `COc1ccccc1C1SCCN1S(=O)(=O)c1ccc(-c2ccccc2)cc1` (stereo unspecified), for which the inhibition is 7.9%. `COCCCNC(=O)COc1cc(C)c(Cl)c(C)c1`: the inhibition was 5.1%. Take `O=c1oc2c3c4c(cc2cc1CCO)CCCN4CCC3`: the inhibition is 11.1%. Take `CCCC(NC(=O)c1ccccc1)C(=O)OCC(=O)Nc1sc2c(c1C(=O)OCC)CCCC2` (stereo unspecified): the inhibition was 1.3%. `CCOc1cc(C(=O)Nc2ncccn2)cc(OCC)c1OCC`: the inhibition is -0.3% and 8.9%. As for `COc1cc(/C=c2\sc3nc4c(C)cc(C)cc4n3c2=O)cc(Br)c1O`, the inhibition is 5.3%. `Cc1ccc(NC(=O)c2cc(-c3ccc(C)o3)nc3ccccc23)nc1`: the inhibition was 2.7%.

Consider `CN(C)c1ccc(C2/C(=C(\O)c3ccccc3)C(=O)C(=O)N2CCCC(=O)O)cc1` (stereo unspecified), for which the inhibition was 3.2%. For `COc1ccc(-c2nc3ccccc3c(C(=O)Nc3ccc(C(C)=O)cc3)c2C)cc1` the value was -9.2%; for `OCCNCC(O)Cn1c2ccc(I)cc2c2cc(I)ccc21` (stereo unspecified), -15.3%.

As to `CCOc1ccc(C(=O)Nc2ccc(O)c(-c3nc4ccccc4o3)c2)cc1[N+](=O)[O-]`, the inhibition was 7.1%.

In the case of `CCc1ccc(N2C(=O)NC(=O)/C(=C\c3cc(Cl)c(O)c(Cl)c3)C2=O)cc1`, the inhibition is 2.7%. Turning to `c1ccc2c(OCCCN3CCOCC3)cccc2c1`, the inhibition is -6.5%.

The record behind these values is PubChem BioAssay AID521 (Sanford-Burnham Center for Chemical Genomics, 2006).
